Measured values published in PMC4552634, “A New Set of Chemical Starting Points with Plasmodium falciparum Transmission-Blocking Potential for Antimalarial Drug Discovery” (PLoS ONE, 2015).
In all, about 13,000 compounds went through this assay and about 3,200 (25%) showed an effect of 50% or more. Some of the results follow. Square brackets hold non-standard residues; d marks the D form. Peptide text beside a SMILES is read from it. * marks the point of attachment. Butanoyl(4-(4-HOPh)) = O=C(CCCc1ccc(O)cc1)*

Test system: P. falciparum stage V gametocytes
Set-up: BacTiter-Glo ATP luminescence viability of purified stage V gametocytes in 384-well plates, per cent inhibition versus DMSO
Conditions: 48 h, 5 µM; inhibitor

SMILES | % Inhibition [%]
CC1CCCN(S(=O)(=O)c2ccc(NC(=O)c3cc(-c4ccccc4O)n[nH]3)cc2)C1 (centres unmarked) [TCMDC-125194] | -32.46
O=C1NC(c2ccccc2)C2(CCN(CC(O)COc3cccc4ncccc34)CC2)O1 (centres unmarked) [TCMDC-136710] | -26.23
Cc1cccc2[nH]c(-c3cccc(-c4ccc(NC(=O)c5ccc(=O)[nH]n5)cc4)c3)nc12 [TCMDC-137034] | -23.81
c1ccc2[nH]c(-c3ccc(-c4ccc(CN5CCN(CCN6CCOCC6)CC5)cc4)s3)nc2c1 [TCMDC-133938] | 11.37
CCCCCN=C(N)N/N=C/c1c[nH]c2ccc(OC)cc12 [TCMDC-125887] | 106.4
COc1cccc(CN2CCCC(COC(c3ccc(F)cc3)c3ccc(F)cc3)C2)c1O (stereo not drawn) [TCMDC-136038] | -18.09
Fc1ccc2cc(C=Cc3ccncc3)[nH]c2c1 [TCMDC-137494] | -53.7
COC(=O)c1cccc(NC(=O)NC2CCN(c3ccnc(Nc4cc(OC)c(OC)c(OC)c4)n3)C2)c1 (centres unmarked) [TCMDC-133630] | -28.99
COc1ccc(NC(=O)c2ccc(-c3nc(-c4cccc(C(F)(F)F)c4)cs3)cc2)cc1N1CCN(C)CC1 [TCMDC-138686] | 5.66
Fc1ccc(-c2cc(NCCCn3ccnc3)nc(-c3cccnc3)n2)cc1 [TCMDC-123785] | 9.204
NCCCNc1nccc(N2CCc3ncnc(Nc4ccc(OCc5cccc(F)c5)c(Cl)c4)c3C2)n1 [TCMDC-135456] | 85.39
Cc1ccc2c(N/N=C/c3ccccc3[N+](=O)[O-])cc(C)nc2c1 [TCMDC-142071] | 26.69
CC(=O)Nc1ncc(C(=O)Nc2ccc(-c3cccc(-c4nc5ccc(F)cc5[nH]4)c3)cc2)s1 [TCMDC-136912] | 21.3
Fc1cccc(COc2ccc(Nc3ncnc4sc(C#C[C@H]5CC[C@H](CN6CCOCC6)N5)cc34)cc2Cl)c1 [TCMDC-135417] | -15.95
FC(F)(F)c1ccc2[nH]c(-c3ccc(-c4ccc(CN5CCN(c6cnccn6)CC5)cc4)s3)nc2c1.O=C(O)C(F)(F)F [TCMDC-132677] | 4.163
CC(=O)N(C)c1cccc(C(=O)Nc2cccc(-c3cccc(-c4nc5c(C)cccc5[nH]4)c3)c2)c1 [TCMDC-137071] | 44.44
N#Cc1ccc(N(CCNS(=O)(=O)c2cc(Br)c(Cl)s2)Cc2ccccc2C(F)(F)F)cc1C(F)(F)F [TCMDC-135822] | 50.22
c1cc(CN2CCN(CCN3CCOCC3)CC2)cc(-c2csc(-c3nc4ccccc4[nH]3)c2)c1 [TCMDC-133921] | 11.49
O=S(=O)(Nc1ccc(CCN2CCCCC2CCN2CCCC2)cc1)c1cccc2cccnc12 (centres unmarked) [TCMDC-134096] | 43.66
CC(C)(C)c1cc(NC2CC2)nc(-c2ccccn2)n1 [TCMDC-125826] | 69.03
Cc1ccc(CNC(=O)[C@H](Cc2ccccc2)Nc2ccnc(NCC3CCCCC3)n2)cc1 [TCMDC-134709] | -30.11
CNC(=O)C1Cc2c([nH]c3cc(Br)ccc23)C2(CCN(CCc3ccccc3)CC2)N1 (centres unmarked) [TCMDC-141261] | 85.59
Cc1cc2ncn(-c3nccc(NCc4cccnc4)n3)c2cc1C [TCMDC-135879] | 55.3

SMILES | % Inhibition [%]
C=CCOC(=O)N1CCC(CNCc2cccc(-c3cccc(-c4nc5cc(F)ccc5[nH]4)c3)c2)C1.O=C(O)C(F)(F)F (stereo not drawn) [TCMDC-133045] | -22.96
COc1cc2c(cc1OC)CN(CCc1ccc(NC(=O)c3cc4cc(Cl)ccc4[nH]3)cc1)CC2 [TCMDC-138249] | -9.297
CCCCCCCc1c(C)[nH]c2ccc(F)cc2c1=O [TCMDC-137269] | 73.68
CCN(CC)CCCC(C)Nc1ccnc2cc(C#N)ccc12 (centres unmarked) [TCMDC-138027] | -9.256
Cc1cccc(NC(=S)NC2CCN(CCCCCNC(=O)/C=C/c3ccc(Cl)c(Cl)c3)CC2)c1 [TCMDC-139390] | -46.46
CCCOc1ccccc1C(=O)Nc1nonc1-c1ccc(OCC)c(OCC)c1 [TCMDC-124767] | 53.72
Cc1cccc(CCCNC(=O)CN(c2cccc(C(F)(F)F)c2)S(=O)(=O)c2ccc(C(F)(F)F)cc2)c1 [TCMDC-136508] | -41.52
FC(F)(F)c1ccc2nccc(NN=Cc3ccccc3)c2c1 [TCMDC-142024] | -3.615
CC(=O)Nc1ccc(C(=O)Nc2ccc(-c3cccc(-c4nc5ccc(F)cc5[nH]4)c3)cc2)cn1 [TCMDC-136822] | -42.62
NC(N)=NC(=O)Nc1cc(Cl)c(Cl)c(Br)c1 [TCMDC-137463] | -17.34
Cc1ccccc1C1CCN(C2CCC(NC(=O)c3ccc4c(c3)-c3nocc3C(C)O4)CC2)CC1 (centres unmarked) [TCMDC-134101] | -36.23
O=C(NCCN1CCCCC1)c1cccc(Nc2nccc(Nc3ccc(Oc4ccccc4)cc3)n2)c1 [TCMDC-138603] | 19.36
Cc1cccc(-c2cccc3c(NC(=O)N4CCc5cc6nccc(N7CCN8CCC[C@H]8C7)c6cc54)cccc23)n1 [TCMDC-140053] | -32.82
COc1ccc2[nH]cc(C3=CCN(CC4CC4C(=O)c4ccccc4)CC3)c2n1 (centres unmarked) [TCMDC-136871] | -1.485
CCCCCCCc1c(C)[nH]c2c(OC)cccc2c1=O [TCMDC-138016] | 17.32
O=C(NCC(=O)N1CCC[C@H]1C(=O)O)[C@@H](Cc1ccccc1)NC(=O)[C@@H]1CCCN1C(=O)CCCc1ccc(O)cc1 [TCMDC-141970] ({Butanoyl(4-(4-HOPh))}-P[dF]GP-OH) | -16.67
COc1cc2c(c(OC)c1OC)C[C@H]1c3c(cc4c(c3-2)OCO4)CCN1C [TCMDC-138525] | -52.76
CCc1nc(N)nc(N)c1-c1ccc(C(C)C)cc1 [TCMDC-137368] | 11.22
O=C(/C=C/c1ccc(Cl)c(Cl)c1)NCCCCCN1CCCC(C(=O)Nc2ccc(F)c(Cl)c2)C1 (stereo not drawn) [TCMDC-136114] | -6.866
Clc1ccc(CNc2ccnc(NCc3ccc4c(c3)OCCCO4)n2)c(Cl)c1 [TCMDC-135116] | 30.31
CCN(CC)CCCNCc1ccc(-c2ccc(C(F)(F)F)cc2)cc1 [TCMDC-141087] | 65.86
OC(CNc1ccnc(Nc2ccc(Cl)cc2)n1)c1ccc(C(F)(F)F)cc1 (centres unmarked) [TCMDC-136597] | -19.72
CNc1ccc(CNCc2cccc(-c3ccc(-c4nc5ccccc5[nH]4)s3)c2)cc1.O=C(O)C(F)(F)F [TCMDC-132977] | -37.37

SMILES | % Inhibition [%]
O=C(Nc1ccc(Cl)cc1)Nc1cccc(-c2cccc(-c3nc4ccccc4[nH]3)c2)c1 [TCMDC-133178] | -4.164
Cc1ccc(O)c(Nc2c3c(c(C#N)c4nc5ccccc5n24)CCC3)c1 [TCMDC-124227] | 16.2
Cn1c(NC2CCN(CC3CCN(C(=O)/C=C/c4ccc(Cl)c(Cl)c4)CC3)CC2)nc2ccccc21 [TCMDC-140340] | 94.55
CCN1C(=O)N(CCC(C)C)C2(CCN(Cc3ccc(OC)cc3O)CC2)C1=O [TCMDC-124587] | 63.13
CCCN(CC1CC1)c1nc(C)nc2c(-c3ccccc3)cc(C)cc12 [TCMDC-138123] | 91.17
O=C(/C=C/c1ccc(Cl)cc1Cl)NC1CCC(CN2CCC(c3c[nH]c4ccccc34)CC2)CC1 (centres unmarked) [TCMDC-139704] | -6.512
CS(=O)(=O)c1ccc(CNCc2cccc(-c3cccc(-c4nc5ccc(F)cc5[nH]4)c3)c2)cc1 [TCMDC-132907] | -11.65
Cn1nccc1C(=O)NCCNCc1cccc(-c2ccc(-c3nc4cc(C(F)(F)F)ccc4[nH]3)cc2)c1.O=C(O)C(F)(F)F [TCMDC-133014] | -13.72
Nc1c(C(=O)NCCCCN2CCN(c3nsc4ccccc34)CC2)sc2ccccc12 [TCMDC-137254] | -32.13
O=C(C=Cc1ccccc1)Nc1ccc(C#CC=Cc2ccc(NC(=O)C=Cc3ccccc3)cc2)cc1 [TCMDC-125718] | -11.21
O=C(Nc1cc(C(F)(F)F)ccc1-n1cncn1)C1(c2ccccc2)CC1 [TCMDC-125454] | 25.16
COC(=O)c1ccc(CC(C)NCC(O)c2cccc(SC(F)(F)F)c2)cc1 (centres unmarked) [TCMDC-131494] | 25.48
N#Cc1ccc2c(c1)CCN(CCC1CCC(NC(=O)/C=C/c3cnc4ccccc4c3)CC1)CC2 (centres unmarked) [TCMDC-139662] | -42.99
COc1ccc(CNCc2ccc(-c3ccc(-c4nc5cccc(C)c5[nH]4)cc3)cc2)cc1.O=C(O)C(F)(F)F [TCMDC-132720] | -4.275
FC(F)(F)c1cccc(CCNc2nccc(NCc3ccc(Cl)cc3Cl)n2)c1 [TCMDC-135111] | 42.21
O=C(Nc1cccc(-c2csc(NC(=O)c3ccc4ccccc4c3)n2)c1)c1ccc2ccccc2c1 [TCMDC-124033] | -5.611
CN1CCN(Cc2cc(NC(=O)c3ccc(-c4ccc(Cl)cc4Cl)cc3)ccc2-c2ccccc2)CC1 [TCMDC-138839] | 21.61
CCC1N=C(N)N=C(N)N1OCc1ccc(Cl)c(Cl)c1 (stereo not drawn) [TCMDC-131593] | 19.76
CN(C)Cc1cccc(-c2ccc(NC(=O)c3ccc4c(=O)n(CCN5CCCCC5)cnc4c3)cc2)c1 [TCMDC-132362] | 105.2
COC(=O)c1c(C#N)c(OC)cc(O)c1CSC[C@@H](CN1CCCCC1)Nc1nc(-c2ccc([N+](=O)[O-])cc2)cs1 [TCMDC-138652] | -4.34
CCCCCCCN1CC[C@@H](CCCc2ccnc3ccc(OCCN4CCOCC4)cc23)[C@@H](CC)C1 [TCMDC-139815] | 43.2
CCCNCc1ccc(-c2ccc(CN(CCOC)C(=O)c3cccc(C#N)c3)cc2)nc1 [TCMDC-141538] | 90.8
